Mtb hypoxia inh = reduces hypoxia-regulated biosensor signal in M. tuberculosis; fluorescence inhibition, % (test concentration not listed); 0.1% of 300,000 active; AID 1159583; M. tuberculosis hypoxia-regulated fluorescent reporter, fluorescence; in the data active means fluorescence inhibition mostly above about 23%, no sharp cut-off; inactive means mostly below about 17%
FadD28 FP inh = inhibitors of Mycobacterium tuberculosis FadD28 bisubstrate binding; FadD28 bisubstrate probe binding, fluorescence polarization; inhibition, % at 12.5 µM; 0.22% of 360,000 active; AID 588549; in the data active means inhibition above about 8.5%, passing the limit was not always enough
Mtb FBA inh = Mtb fructose-bisphosphate aldolase inhibition; purified M. tuberculosis FBA, fluorescence read-out; inhibition, % at 1 µM; P9WQA3; 2.3% of 360,000 active; AID 588726;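 further: 0% = vehicle and 100% = reference inhibitor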
Target sequence (P9WQA3 whole entry, looked up): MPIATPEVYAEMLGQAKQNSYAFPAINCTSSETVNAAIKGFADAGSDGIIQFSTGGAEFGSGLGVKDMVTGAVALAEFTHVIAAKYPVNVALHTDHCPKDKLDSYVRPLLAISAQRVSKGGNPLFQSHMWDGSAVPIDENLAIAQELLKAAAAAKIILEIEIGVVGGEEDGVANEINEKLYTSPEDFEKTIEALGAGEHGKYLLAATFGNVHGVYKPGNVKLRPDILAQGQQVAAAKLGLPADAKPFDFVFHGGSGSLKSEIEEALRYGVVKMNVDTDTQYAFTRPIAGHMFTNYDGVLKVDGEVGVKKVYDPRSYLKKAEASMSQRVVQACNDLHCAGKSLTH
GDH-TPI counter-1 = inhibits GDH-TPI coupling enzymes, artifact for Mtb FBA screen; GDH-TPI coupled enzyme counterscreen, NADH absorbance; AID 588335; 1.2% of 360,000 active; inhibition, % at 4.8 µM; in the data active means inhibition above about 30%;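 further: 0% = DMSO wells and 100% = wells lacking the enzyme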
UGM FP inh = inhibitors of M. tuberculosis UDP-galactopyranose mutase. purified UGM, fluorescence polarization probe displacement. 0.06% of 320,000 active. inhibition, % at 10 µM. P9WIQ1; in the data active means inhibition above about 10%, passing the limit was not always enough
Rv3671c protease = inhibits the M. tuberculosis serine protease Rv3671c; 0.048% of 320,000 active; inhibition, % at 5.96 µM; in the data active means inhibition above about 38%;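 further: extracellular domain of Rv3671c used as enzyme; 0% = enzyme with DMSO and 100% = no enzyme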
Mtb FBA confirm = Mtb FBA inhibition, confirmed; inhibition, % at 1 µM; purified M. tuberculosis FBA, fluorescence read-out; shares compounds with Mtb FBA inh; 78% of 5,600 active;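 further: 0% = vehicle wells and 100% = reference inhibitor wells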
GDH-TPI counter-2 = counter-screen for M. tuberculosis FBA inhibitors: GDH-TPI coupled enzyme inhibition | shares compounds with Mtb FBA inh | GDH-TPI coupled enzyme counterscreen, fluorescence | inhibition, % at 1 µM | 81% of 5,600 active | AID 652141; in the data active means inhibition above about 10%
GDH-TPI dose = counter-screen for M. tuberculosis FBA inhibitors: GDH-TPI dose response | 79% of 170 active | AID 652145 | GDH-TPI coupled enzyme assay, fluorescence, artifact counterscreen | shares compounds with Mtb FBA inh | IC50, µM; call rule not given here
* = called active by the depositor. Shown are actives, neighbours in structure and some others; about 3.5% of the full set was active somewhere. Unless noted, no stated cut-off is given here; in the data, active means inhibition above about 27%; inactive means the rest.

CC(Cc1ccccc1)=NNC(=O)c1cccnc1 was read as Mtb hypoxia inh 8.
For O=C(Nc1cccc2ccccc12)N1CCN(c2ccc(F)cc2)CC1 the results were Mtb hypoxia inh -5, FadD28 FP inh 0, Mtb FBA inh 30*, GDH-TPI counter-1 5, UGM FP inh 4, Rv3671c protease -5, Mtb FBA confirm 54* and GDH-TPI counter-2 55*.
`Cc1cc(C)n2nc(C(=O)OCC(=O)c3ccccc3)nc2n1` gave Mtb hypoxia inh -10, FadD28 FP inh -2, Mtb FBA inh 28*, GDH-TPI counter-1 0, UGM FP inh 1, Rv3671c protease -1, Mtb FBA confirm 95* and GDH-TPI counter-2 68*.
Screening O=C1OCC2=C1C(c1ccc(F)cc1)c1cc3c(cc1N2)OCO3 (centres undefined) returned Mtb hypoxia inh 3, FadD28 FP inh -2, Mtb FBA inh 27*, GDH-TPI counter-1 7, Mtb FBA confirm 133* and GDH-TPI counter-2 142*.
Cc1cc(C)c2c(N)c3ccccc3nc2n1 was read as Mtb hypoxia inh 2, FadD28 FP inh -1, Mtb FBA inh 70*, GDH-TPI counter-1 -2, UGM FP inh -1, Rv3671c protease -14, Mtb FBA confirm 181* and GDH-TPI counter-2 143*.
`O=C(Nc1cccc2ccccc12)N1CCc2ccccc2C1` gave FadD28 FP inh -2, Mtb FBA inh 43*, GDH-TPI counter-1 7, UGM FP inh -1, Rv3671c protease -13, Mtb FBA confirm 14, GDH-TPI counter-2 -3 and GDH-TPI dose >10.
C=CCc1cccc(C=NNC(=O)C(=O)Nc2ccc(C)cc2)c1O was read as Mtb hypoxia inh 7.
CCOc1ccc(NC(=O)c2cc3cc4ccc(OC)cc4nc3o2)cc1 was read as Mtb hypoxia inh 4, FadD28 FP inh -4, Mtb FBA inh 0, GDH-TPI counter-1 8, UGM FP inh -1 and Rv3671c protease 0.
Screening O=C(/C=C\c1cn(-c2ccccc2)nc1-c1ccccc1)Nc1nccs1 returned Mtb hypoxia inh -18, FadD28 FP inh 2, Mtb FBA inh -1, GDH-TPI counter-1 27, UGM FP inh 0 and Rv3671c protease -18.
COCCCn1c(=C(C#N)C(=O)Nc2ccc(C(=O)O)cc2)sc(=Cc2cccc(OC)c2OC)c1=O was read as Mtb hypoxia inh 2.
Screening Cc1oc2cc(O)ccc2c(=O)c1-c1ccccc1 returned Mtb hypoxia inh -1, FadD28 FP inh -1, Mtb FBA inh 71*, GDH-TPI counter-1 24, UGM FP inh -1, Rv3671c protease 1, Mtb FBA confirm 199* and GDH-TPI counter-2 161*.
Screening COc1ccc(-c2cn3cccnc3n2)cc1NC(=O)CC(C)C returned Mtb hypoxia inh 9, FadD28 FP inh -1, Mtb FBA inh 20, GDH-TPI counter-1 23, UGM FP inh 0 and Rv3671c protease 6.
For NC(=O)C(Cc1cc2ccccc2s1)NC(=O)C1CC2(CC(c3cccc(NC(=O)C4CCC(=O)N4)c3)=NO2)CN1C(=O)C=Cc1c(F)cccc1Cl (centres undefined) the results were Mtb hypoxia inh -2.
For COc1ccc(-c2ccc(C(=O)NCC(C)C)c3occc23)c(C)c1 the results were FadD28 FP inh -15, Mtb FBA inh 58*, GDH-TPI counter-1 10, Mtb FBA confirm 166* and GDH-TPI counter-2 132*.
`O=c1ccc2cc3c4c(c2o1)CCCN4CCC3` gave Mtb hypoxia inh -3, FadD28 FP inh 0, Mtb FBA inh 54*, GDH-TPI counter-1 0, UGM FP inh 1, Rv3671c protease 1, Mtb FBA confirm 62* and GDH-TPI counter-2 60*.
`COC(=O)c1ccc(CON=Cc2ccc(OC)cc2OC)cc1` gave Mtb hypoxia inh 14.
Screening Nc1c(C(=O)Nc2ccccc2)sc2nc(N3CCOCC3)c3c(c12)CCCC3 returned FadD28 FP inh -1, Mtb FBA inh 51*, GDH-TPI counter-1 22, Mtb FBA confirm 158* and GDH-TPI counter-2 160*.
For CC(C)(O)c1ccccc1CCC(SCC1(CC(=O)O)CC1)c1cccc(C=Cc2ccc3ccc(Cl)cc3n2)c1 (centres undefined) the results were Mtb hypoxia inh -9.
COc1ccc(OC)c(/C=C/c2nc3ccccc3[nH]c2=O)c1 was read as Mtb hypoxia inh -1, FadD28 FP inh 2, Mtb FBA inh 4, GDH-TPI counter-1 9, UGM FP inh 10 and Rv3671c protease -8.

Screens (PubChem BioAssay)
